# Results: PubChem BioAssay (NCATS)
# A number with no mark means an inactive call. Inconclusive results are not listed. Where a call stands in place of a potency, no number is given. The source made the active and inactive calls. Unless noted, calls follow the shape of the dose curve; as a rule, active = well fitted curve in the direction sought with a large enough effect; inconclusive = small, poorly fitted or top-dose-only effect, or another doubt; inactive = no such curve, though single readings can be large; an effect the other way counts as inactive or inconclusive.
# Legend:
# [1] = Validation of Assay for Modulators of Lamin A Splicing (AID 1459; active = well fitted curve in the direction sought with a large enough effect in the signal ratio; the % refers to the signal ratio;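 also: cells exposed to compound for two days before reading; ratio rise marks activators and ratio drop marks inhibitors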)
# How it was run: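 S3 HeLa cells stably expressing a lamin A-EGFP splicing minigene and DsRed2 were seeded at 600 cells/well in Opti-MEM with 2% FBS, pin-dosed, and incubated 48 hrs at 37 °C, 5% CO2. Laser-scanning cytometry (488 nm) gave GFP/RFP total intensity ratio.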
# [2] = target: DNA repair nuclease/redox regulator APEX1 (Homo sapiens) (UniProt P27695); experiment: qHTS Validation Assay for Inhibitors of the Human Apurinic/apyrimidinic Endonuclease 1 (APE1) (AID 1705; also: potency is read from the fitted curve at half-maximal effect)
# How it was run: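 Human APE1 was preincubated with compound for 15 min at room temperature, then 50 nM (final) THF-abasic double-stranded DNA substrate bearing 5'-TAMRA and 3'-BHQ-2 was added. Incision-driven fluorescence rise (ex 525/em 598 nm) was read kinetically.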
# [3] = Counterscreen for APE1 Inhibitors: Fluorescent Dye Displacement Validation Assay (AID 1707); also: potency is read from the fitted curve at half-maximal effect
# How it was run: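 ThO 250 nM + dsDNA 50 nM (THF abasic site, 5'-TAMRA), Tris-HCl pH7.5/50mM NaCl/2 mM MgCl2/0.01% Tween-20; compounds pin-transferred; ex 480/em 540 nm endpoint. Neutral = no compound; no-DNA ThO wells = negative control.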
# [4] = target: Endonuclease 4 (Escherichia coli (strain K12)) (UniProt P0A6C1); experiment: Counterscreen for APE1 Inhibitors: qHTS Validation Assay for Inhibitors of Endonuclease IV (AID 1708)
# How it was run: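 E. coli EndoIV at 2 nM final, preincubated 15 min at room temperature with compound, then 50 nM TAMRA/BHQ-2 THF abasic-site duplex added. Buffer: 50 mM Tris-HCl pH 7.5, 50 mM NaCl, 2 mM MgCl2, 1 mM DTT, 0.01% Tween-20. Kinetic fluorescence increase, third minus first read.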
# [5] = qHTS for differential inhibitors of proliferation of Plasmodium falciparum line GB4 (AID 1816); details: Potency: Plasmodium falciparum GB4 proliferation inhibition;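 also: parasite growth measured after 72 h incubation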; also: potency is read from the fitted curve at half-maximal effect
# [6] = qHTS for differential inhibitors of proliferation of Plasmodium falciparum line 3D7 (AID 1876); also: potency is read from the fitted curve at half-maximal effect
# [7] = qHTS for differential inhibitors of proliferation of Plasmodium falciparum line D10 (AID 1877);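 also: parasites grown with compound for 72 h before DNA staining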; also: potency is read from the fitted curve at half-maximal effect
# [8] = qHTS for differential inhibitors of proliferation of Plasmodium falciparum line Dd2 (AID 1882); details: Potency: Plasmodium falciparum Dd2 proliferation inhibition; also: nearly all actives have a fitted effect of over 65% in size; also: potency is read from the fitted curve at half-maximal effect
# How it was run: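 Dd2-infected erythrocytes (0.3% parasitemia, 2.5% hematocrit final) incubated with compound 72 h at 37 C, 5% CO2; lysed with saponin/Triton buffer containing SYBR Green I, incubated overnight in the dark, then read by fluorescence (485/535 nm). Normalized to 0.29 uM artemisinin and DMSO.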
# [9] = qHTS for differential inhibitors of proliferation of Plasmodium falciparum line HB3 (AID 1886); details: Potency: Plasmodium falciparum HB3 proliferation inhibition;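 also: parasites grown with compound for 72 h before SYBR Green readout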; also: potency is read from the fitted curve at half-maximal effect
# [10] = target: ATP-dependent DNA helicase Q1 (Homo sapiens) (UniProt P46063); experiment: qHTS Validation Assay for Inhibitors of RecQ-Like Dna Helicase 1 (RECQ1) (AID 2353); also: potency is read from the fitted curve at half-maximal effect
# How it was run: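 50 nM RECQ1T1 preincubated 15 min with compound in Tris pH 8.0 buffer with MgCl2, DTT, Tween-20 and 2.5 ug/ml poly(dI-dC); started with 200 nM TAMRA/BHQ-2 forked duplex and 2 mM ATP. Unwinding read as fluorescence (525/598 nm), two reads 2 h apart.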
# [11] = Validation screen for small molecules that induce DNA re-replication in MCF 10A normal breast cells (AID 463097); also: nearly all actives have a fitted effect of over 60% in size
# How it was run: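 Readout: Hoechst nuclear fluorescence intensity, 405 ex / 500-530 em, by scanning plate imager; re-replication scored as increase in nuclei with elevated DNA content. Cells exposed to compound 48 hr, 37 C, 5% CO2 beforehand.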
# [12] = Quantitative high throughput screen for delayed death inhibitors of the malarial parasite plastid, 48 hour incubation (AID 488752); also: nearly all actives have a fitted effect of over 65% in size; also: potency is read from the fitted curve at half-maximal effect
# How it was run: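 Readout is firefly luciferase luminescence from a reporter integrated into the parasite genome, with lower signal taken as inhibited growth. Infected red cells (0.1% parasitemia, 2% hematocrit final) are cultured with compound for one 48 h cycle at 37 C.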
# [13] = target: Transient receptor potential cation channel subfamily V member 1 (Homo sapiens) (UniProt Q8NER1); experiment: HTS Assay for Compounds that Act as Enhancers of the Vanilloid Receptor 1 (AID 488979)
# How it was run: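 TRPV1 cells loaded with Fluo-8 calcium dye; compound added and Ca2+ signal (ex 480/em 520 nm) followed 3 min, then capsaicin at EC20 added and read 2 more min to detect enhancement.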
# [14] = target: Thyrotropin receptor (Homo sapiens) (UniProt P16473); experiment: qHTS Assay for Antagonists of the Thyroid Stimulating Hormone Receptor (AID 488980); also: series mostly up to about 58 µM
# How it was run: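 HEK293 cells transfected with human TSHR, suspended in HEPES-buffered HBSS with 70 uM RO 20-1724, were treated with compounds plus TSH at EC80 (4 nM final). cAMP was measured by competitive HTRF (cryptate anti-cAMP antibody, cAMP-d2 acceptor).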
# [15] = target: Thyrotropin-releasing hormone receptor (Homo sapiens) (UniProt P34981); experiment: qHTS for Small Molecule Agonists and Allosteric Enhancers of Human TRH Receptor: Validation Screen for Agonists (AID 493127;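 active = calcium activation more than 3 SD above the typical response in the agonist read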;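 also: intracellular calcium rise by fluo-8 fluorescence before TRH EC20 addition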); details: TRH receptor agonist cell assay; at 2 µM; hits give high values
# How it was run: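 Cells 2000/well, 10% FCS, 18 h 33.5C/5% CO2 → fluo-8 Ca dye, RT 30 min–1.5 h → FDSS baseline 10 × 1 s → compound added → 230 cycles (1 s/cycle) agonist mode. TRH controls.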
# [16] = target: Galactokinase (Homo sapiens) (UniProt P51570); experiment: qHTS Validation Assay for Inhibitors of Human Galactokinase (GALK) (AID 493189)
# How it was run: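 GALK (5 nM) with 35 uM ATP and 100 uM galactose in HEPES pH8.0, MgCl2, NaCl, DTT, BSA; 1 h at room temperature. Residual ATP read by Kinase-Glo Plus luminescence after 10 min.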
# [17] = Validation screen for small molecules that induce DNA re-replication in SW480 colon adenocarcinoma cells (AID 504364)
# How it was run: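 250 cells/well; compound pinned in; 48 hr, 37 C, 5% CO2; Hoechst added, 40 min; nuclear fluorescence imaged, 405 ex / 500-530 em; re-replication scored as increase in high-intensity nuclei.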
# [18] = Quantitative high throughput screen for delayed death inhibitors of the malarial parasite plastid, 96 hour incubation (AID 488745); also: nearly all actives have a fitted effect of over 70% in size; also: potency is read from the fitted curve at half-maximal effect
# How it was run: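 Infected erythrocytes were added to compound in Albumax-supplemented RPMI 1640 at 0.1% parasitemia and 2% hematocrit (final), incubated 96 h at 37 C under 5% CO2, then luciferase reagent was added and luminescence measured.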
# [19] = target: Voltage-gated inwardly rectifying potassium channel KCNH2 (Homo sapiens) (UniProt Q12809); experiment: qHTS Assay for Small Molecule Inhibitors of the Human hERG Channel Activity (AID 588834);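 also: lower thallium flux fluorescence means stronger hERG block; nearly all actives have a fitted effect of over 50% in size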; also: potency is read from the fitted curve at half-maximal effect
# How it was run: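 U2OS cells transduced with hERG via BacMam (MOI ~100), plated 2000/well, loaded with FluxOR thallium dye, compound ~10 min, then stimulation buffer; fluorescence decrease read kinetically; AC50 from Hill fits.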
# Thyrotropin receptor (Homo sapiens), sequence (P16473 whole entry, looked up): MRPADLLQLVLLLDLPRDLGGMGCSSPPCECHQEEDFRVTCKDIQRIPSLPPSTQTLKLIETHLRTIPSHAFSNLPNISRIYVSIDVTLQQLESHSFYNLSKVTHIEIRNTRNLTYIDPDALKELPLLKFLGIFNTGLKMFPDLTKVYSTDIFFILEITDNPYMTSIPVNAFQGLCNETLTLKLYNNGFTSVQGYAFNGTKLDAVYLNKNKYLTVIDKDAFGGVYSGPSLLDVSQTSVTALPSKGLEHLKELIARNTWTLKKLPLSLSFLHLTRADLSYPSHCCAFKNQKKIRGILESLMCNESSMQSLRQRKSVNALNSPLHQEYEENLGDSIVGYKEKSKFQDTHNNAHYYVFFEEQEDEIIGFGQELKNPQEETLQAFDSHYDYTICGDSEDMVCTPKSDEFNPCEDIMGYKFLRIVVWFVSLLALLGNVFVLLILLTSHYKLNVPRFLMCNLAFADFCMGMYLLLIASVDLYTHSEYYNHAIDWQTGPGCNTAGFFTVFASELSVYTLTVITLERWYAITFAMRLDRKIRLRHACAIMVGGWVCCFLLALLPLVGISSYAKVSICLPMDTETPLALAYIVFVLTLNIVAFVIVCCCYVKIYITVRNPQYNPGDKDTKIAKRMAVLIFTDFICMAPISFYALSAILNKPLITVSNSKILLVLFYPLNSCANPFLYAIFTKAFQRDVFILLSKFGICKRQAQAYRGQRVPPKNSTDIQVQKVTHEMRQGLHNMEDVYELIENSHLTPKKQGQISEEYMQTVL
# ATP-dependent DNA helicase Q1 (Homo sapiens), sequence (P46063 whole entry, looked up): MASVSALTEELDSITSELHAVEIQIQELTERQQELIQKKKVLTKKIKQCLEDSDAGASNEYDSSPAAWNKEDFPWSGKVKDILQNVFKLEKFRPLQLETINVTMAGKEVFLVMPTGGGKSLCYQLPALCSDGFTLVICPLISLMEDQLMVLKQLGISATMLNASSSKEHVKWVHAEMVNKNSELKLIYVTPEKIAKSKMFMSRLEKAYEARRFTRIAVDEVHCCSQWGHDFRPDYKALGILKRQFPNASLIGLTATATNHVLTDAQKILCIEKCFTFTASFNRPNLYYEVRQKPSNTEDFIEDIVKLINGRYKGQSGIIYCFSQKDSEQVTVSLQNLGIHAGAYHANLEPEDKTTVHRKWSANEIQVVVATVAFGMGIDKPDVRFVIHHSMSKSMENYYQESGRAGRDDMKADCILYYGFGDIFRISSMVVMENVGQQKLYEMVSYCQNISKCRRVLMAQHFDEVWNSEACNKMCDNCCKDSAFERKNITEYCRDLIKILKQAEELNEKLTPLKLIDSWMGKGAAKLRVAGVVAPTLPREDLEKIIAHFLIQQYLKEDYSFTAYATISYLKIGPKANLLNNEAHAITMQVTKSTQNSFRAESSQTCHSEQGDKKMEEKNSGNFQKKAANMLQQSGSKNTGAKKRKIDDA
# DNA repair nuclease/redox regulator APEX1 (Homo sapiens), sequence (P27695 whole entry, looked up): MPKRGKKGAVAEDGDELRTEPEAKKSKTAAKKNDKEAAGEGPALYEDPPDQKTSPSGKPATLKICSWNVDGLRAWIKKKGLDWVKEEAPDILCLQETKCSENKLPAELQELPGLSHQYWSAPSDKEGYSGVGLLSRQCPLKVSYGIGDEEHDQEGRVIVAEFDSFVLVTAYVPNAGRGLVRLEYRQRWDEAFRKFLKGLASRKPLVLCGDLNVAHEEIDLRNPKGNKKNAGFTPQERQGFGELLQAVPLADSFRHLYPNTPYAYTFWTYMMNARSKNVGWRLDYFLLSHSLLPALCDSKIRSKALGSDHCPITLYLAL
# Voltage-gated inwardly rectifying potassium channel KCNH2 (Homo sapiens), sequence (Q12809 whole entry, looked up): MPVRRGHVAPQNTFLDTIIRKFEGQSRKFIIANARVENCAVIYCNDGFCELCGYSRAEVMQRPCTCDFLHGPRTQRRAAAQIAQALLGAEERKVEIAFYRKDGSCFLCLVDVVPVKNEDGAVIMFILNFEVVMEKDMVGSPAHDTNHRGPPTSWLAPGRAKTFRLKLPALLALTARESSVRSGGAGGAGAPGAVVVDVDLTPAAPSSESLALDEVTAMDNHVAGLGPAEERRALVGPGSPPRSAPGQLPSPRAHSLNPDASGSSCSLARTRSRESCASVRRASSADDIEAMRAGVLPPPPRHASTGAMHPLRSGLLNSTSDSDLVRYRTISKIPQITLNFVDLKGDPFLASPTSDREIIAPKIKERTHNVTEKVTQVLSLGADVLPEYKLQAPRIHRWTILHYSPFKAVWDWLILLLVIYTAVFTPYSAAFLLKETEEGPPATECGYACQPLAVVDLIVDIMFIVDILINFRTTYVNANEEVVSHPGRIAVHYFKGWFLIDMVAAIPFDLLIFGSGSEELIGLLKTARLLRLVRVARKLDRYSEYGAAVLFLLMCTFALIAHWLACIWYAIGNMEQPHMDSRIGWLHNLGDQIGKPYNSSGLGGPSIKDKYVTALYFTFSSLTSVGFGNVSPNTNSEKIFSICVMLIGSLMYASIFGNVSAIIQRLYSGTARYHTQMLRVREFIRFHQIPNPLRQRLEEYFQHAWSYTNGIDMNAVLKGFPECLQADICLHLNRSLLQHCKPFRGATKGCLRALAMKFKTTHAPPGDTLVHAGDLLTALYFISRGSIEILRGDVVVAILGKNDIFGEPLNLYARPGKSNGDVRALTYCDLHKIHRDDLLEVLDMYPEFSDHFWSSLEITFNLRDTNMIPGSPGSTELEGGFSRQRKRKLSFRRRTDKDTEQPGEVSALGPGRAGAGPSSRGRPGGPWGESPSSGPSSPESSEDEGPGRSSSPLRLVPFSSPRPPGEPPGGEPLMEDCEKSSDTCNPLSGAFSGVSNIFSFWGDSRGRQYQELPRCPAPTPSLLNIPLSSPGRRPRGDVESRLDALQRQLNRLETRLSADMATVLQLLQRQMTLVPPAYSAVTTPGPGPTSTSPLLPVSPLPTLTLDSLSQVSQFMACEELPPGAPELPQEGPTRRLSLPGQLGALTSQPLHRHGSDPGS
# Transient receptor potential cation channel subfamily V member 1 (Homo sapiens), sequence (Q8NER1 whole entry, looked up): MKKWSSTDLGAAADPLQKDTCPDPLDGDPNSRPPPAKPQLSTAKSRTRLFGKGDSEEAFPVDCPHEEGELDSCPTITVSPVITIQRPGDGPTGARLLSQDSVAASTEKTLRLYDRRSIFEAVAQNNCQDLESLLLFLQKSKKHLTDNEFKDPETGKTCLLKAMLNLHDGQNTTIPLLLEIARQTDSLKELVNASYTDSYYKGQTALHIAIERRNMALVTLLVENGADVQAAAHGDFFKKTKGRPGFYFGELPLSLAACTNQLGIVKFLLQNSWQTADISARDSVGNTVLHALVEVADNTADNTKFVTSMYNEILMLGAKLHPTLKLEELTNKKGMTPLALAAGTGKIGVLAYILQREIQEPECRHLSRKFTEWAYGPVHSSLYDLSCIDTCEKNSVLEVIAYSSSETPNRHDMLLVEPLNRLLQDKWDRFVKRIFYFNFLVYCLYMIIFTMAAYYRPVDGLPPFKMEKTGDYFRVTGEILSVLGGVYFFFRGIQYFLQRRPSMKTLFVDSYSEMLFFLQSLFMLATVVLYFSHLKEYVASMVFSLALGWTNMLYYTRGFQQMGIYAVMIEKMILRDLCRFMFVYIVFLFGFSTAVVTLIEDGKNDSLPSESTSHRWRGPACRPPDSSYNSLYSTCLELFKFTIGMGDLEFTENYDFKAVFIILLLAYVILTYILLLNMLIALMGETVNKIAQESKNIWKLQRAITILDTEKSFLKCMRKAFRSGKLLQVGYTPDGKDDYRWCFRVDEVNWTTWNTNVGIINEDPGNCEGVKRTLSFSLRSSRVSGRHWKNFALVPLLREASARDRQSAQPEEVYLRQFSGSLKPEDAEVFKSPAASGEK
# Galactokinase (Homo sapiens), sequence (P51570 whole entry, looked up): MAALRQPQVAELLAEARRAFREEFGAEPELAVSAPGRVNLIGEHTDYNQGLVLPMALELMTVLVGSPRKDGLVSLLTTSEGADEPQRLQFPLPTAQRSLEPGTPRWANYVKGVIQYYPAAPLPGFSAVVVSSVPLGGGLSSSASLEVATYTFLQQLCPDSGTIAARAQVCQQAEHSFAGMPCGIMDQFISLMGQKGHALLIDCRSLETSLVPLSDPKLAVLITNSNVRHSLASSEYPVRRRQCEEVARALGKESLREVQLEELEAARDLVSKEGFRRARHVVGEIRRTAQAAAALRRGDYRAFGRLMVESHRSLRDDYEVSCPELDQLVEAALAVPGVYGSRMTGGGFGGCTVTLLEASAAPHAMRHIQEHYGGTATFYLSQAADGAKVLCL
# Thyrotropin-releasing hormone receptor (Homo sapiens), sequence (P34981 whole entry, looked up): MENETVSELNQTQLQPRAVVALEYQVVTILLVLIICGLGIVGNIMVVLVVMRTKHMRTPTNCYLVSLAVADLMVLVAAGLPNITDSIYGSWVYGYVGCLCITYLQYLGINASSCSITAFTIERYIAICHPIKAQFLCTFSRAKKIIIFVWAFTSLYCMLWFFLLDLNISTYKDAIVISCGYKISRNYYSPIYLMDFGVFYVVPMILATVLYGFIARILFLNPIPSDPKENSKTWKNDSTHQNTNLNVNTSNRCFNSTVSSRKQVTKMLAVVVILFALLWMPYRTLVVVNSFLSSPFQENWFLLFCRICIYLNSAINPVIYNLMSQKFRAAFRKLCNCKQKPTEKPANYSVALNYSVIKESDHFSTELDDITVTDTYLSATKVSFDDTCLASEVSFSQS
Structure (SMILES),outcome [1],Potency [2],Potency [3],outcome [4],Potency [5],Potency [6],Potency [7],Potency [8],Potency [9],Potency [10],outcome [11],Potency [12],outcome [13],outcome [14],activation [15] [%],outcome [16],outcome [17],Potency [18],Potency [19]
CCn1c(=O)c2[nH]c(-c3ccccc3)nc2n(CC)c1=O,inactive,inactive,inactive,inactive,inactive,inactive,inactive,inactive,inactive,inactive,inactive,inactive,inactive,inactive,0.688,inactive,inactive,,
CC(=O)NCCc1ccc(O)c(O)c1,inactive,inactive,inactive,inactive,,,,inactive,,inactive,inactive,inactive,inactive,inactive,0.75,inactive,inactive,inactive,inactive
Nc1ncnc2c1ncn2[C@@H]1O[C@H](CO)[C@H](O)[C@H]1O,inactive,inactive,inactive,inactive,inactive,inactive,inactive,inactive,inactive,inactive,inactive,inactive,inactive,inactive,1.5,inactive,inactive,inactive,
NC(=S)c1ccc[n+]([C@@H]2O[C@@H](COP(=O)([O-])OP(=O)(O)OC[C@H]3O[C@@H](n4cnc5c(N)ncnc54)[C@H](OP(=O)(O)O)[C@H]3O)C(O)C2O)c1 (some centres undefined),inactive,inactive,inactive,inactive,inactive,inactive,inactive,inactive,inactive,inactive,inactive,inactive,inactive,inactive,-0.0625,inactive,inactive,inactive,inactive
Cc1ccccc1N1CCN(S(=O)(=O)C[C@]23CCC(CC2NC(=O)[C@@H](N)CCS(C)(=O)=O)C3(C)C)CC1 (some centres undefined),inactive,inactive,inactive,,,inactive,,,inactive,inactive,inactive,inactive,inactive,inactive,1,inactive,inactive,inactive,inactive
CC(N)=NCCCC(N)C(=O)O (centres undefined),inactive,inactive,inactive,inactive,inactive,inactive,inactive,inactive,inactive,inactive,inactive,inactive,inactive,inactive,0.938,inactive,inactive,inactive,inactive
NC(=S)NCCCC(N)C(=O)O (centres undefined),inactive,inactive,inactive,inactive,,inactive,inactive,inactive,inactive,inactive,inactive,inactive,inactive,inactive,-0.25,inactive,inactive,inactive,
Nc1ncnc2c1ncn2[C@@H]1O[C@H](C(=O)NC2CC2)[C@H](O)[C@H]1O,inactive,inactive,inactive,inactive,inactive,inactive,inactive,inactive,inactive,inactive,inactive,inactive,inactive,inactive,1.12,inactive,inactive,inactive,inactive
CN1C2CC(OC(=O)C(CO)c3ccccc3)CC1C1OC12 (centres undefined),inactive,inactive,inactive,,,inactive,inactive,inactive,inactive,inactive,inactive,inactive,,inactive,,inactive,inactive,inactive,
CC(C)C[C@H]1C(=O)N2CCCC2[C@]2(O)O[C@](NC(=O)[C@@H]3C=C4c5cccc6[nH]c(Br)c(c56)C[C@H]4N(C)C3)(C(C)C)C(=O)N12 (some centres undefined),inactive,inactive,inactive,,,,,,,inactive,,8.28 µM (active),inactive,inactive,0.625,inactive,,9.28 µM (active),inactive
CNC(=O)[C@H]1O[C@@H](n2cnc3c(NCc4ccc(N)cc4)ncnc32)[C@H](O)[C@H]1O,inactive,inactive,inactive,,inactive,inactive,inactive,inactive,inactive,inactive,inactive,inactive,inactive,inactive,-0.312,inactive,inactive,inactive,inactive
NCCCCNS(=O)(=O)c1cccc2c(Cl)cccc12,inactive,inactive,inactive,inactive,10 µM (active),8.91 µM (active),10 µM (active),,12.6 µM (active),inactive,,14.7 µM (active),,inactive,0.5,inactive,,,4.47 µM (active)
O=[N+]([O-])c1ccc(CSc2ncnc3c2ncn3[C@@H]2O[C@H](CO)[C@H](O)[C@H]2O)cc1,inactive,inactive,inactive,inactive,inactive,,inactive,,,inactive,inactive,inactive,inactive,inactive,0.688,inactive,inactive,inactive,
C[C@H](Cc1ccccc1)Nc1ncnc2c1ncn2[C@@H]1O[C@H](CO)[C@H](O)[C@H]1O,inactive,inactive,inactive,inactive,inactive,inactive,inactive,inactive,inactive,inactive,inactive,,inactive,inactive,-2.69,inactive,inactive,inactive,inactive
CSc1nc(N)c2ncn([C@@H]3O[C@H](COP(=O)(O)OP(=O)(O)OP(=O)(O)O)[C@H](O)[C@H]3O)c2n1,inactive,inactive,inactive,inactive,12.6 µM (active),,12.6 µM (active),inactive,,inactive,inactive,inactive,inactive,inactive,24.8,inactive,inactive,inactive,inactive
OC[C@H]1O[C@@H](n2cnc3c(Nc4ccccc4)ncnc32)[C@H](O)[C@H]1O,inactive,inactive,inactive,inactive,inactive,inactive,inactive,inactive,inactive,inactive,inactive,inactive,inactive,inactive,0.188,inactive,inactive,,inactive
Nc1nc2c(nc(Br)n2C2O[C@H]3COP(=O)(O)O[C@@H]3C2O)c(=O)[nH]1 (some centres undefined),inactive,inactive,inactive,inactive,,10 µM (active),,7.94 µM (active),,inactive,inactive,10.4 µM (active),inactive,inactive,0.812,inactive,inactive,,
N.N.N.N.N.N.N.N.N.N.N.N.N.N.O.O.[Cl-].[Cl-].[Cl-].[Cl-].[Cl-].[Cl-].[Ru].[Ru].[Ru],inactive,35.5 µM (active),20 µM (active),,,,,,,4.47 µM (active),inactive,inactive,inactive,,1.06,inactive,inactive,inactive,inactive
CCSC(N)=Nc1ccc(C(F)(F)F)cc1,inactive,inactive,inactive,inactive,,inactive,inactive,inactive,inactive,inactive,inactive,inactive,inactive,inactive,-5.5,inactive,inactive,inactive,inactive
COc1ccc(CCNC[C@@H](O)c2ccc(O)cc2)cc1OC,inactive,inactive,inactive,inactive,inactive,inactive,inactive,inactive,inactive,inactive,inactive,inactive,inactive,inactive,,inactive,inactive,inactive,
CC(O)[C@@H](O)[C@H]1CNc2nc(N)[nH]c(=O)c2N1 (some centres undefined),inactive,inactive,inactive,,inactive,inactive,inactive,inactive,inactive,inactive,inactive,inactive,inactive,inactive,0.0625,inactive,inactive,inactive,
CCCCC#Cc1nc(N)c2ncn([C@@H]3O[C@H](C(=O)NCC)[C@@H](O)[C@H]3O)c2n1,inactive,inactive,inactive,,,8.91 µM (active),,,11.2 µM (active),inactive,inactive,,inactive,inactive,-0.438,inactive,inactive,13.1 µM (active),inactive
CN1C2CCC1CC(NC(=O)c1nn(C)c3ccccc13)C2 (centres undefined),inactive,inactive,inactive,inactive,inactive,inactive,inactive,inactive,inactive,inactive,inactive,inactive,inactive,inactive,0.75,inactive,inactive,,inactive
